From PubChem BioAssay (EPA / NIEHS)
Active and inactive are the calls of the source. Rule for the calls: active = hit-call score of the fitted dose curve at least 0.9, where 1 is the maximum; inactive = score below 0.9.

The compounds below were run on JUN Transcription Factor, JUN (gene 3725) (assay: LTEA_HepaRG_JUN: Life Technologies and Expression Analysis (LTEA) Assay for JUN Transcription Factor using HepaRG (AID 2283513)). Details: mRNA level, 48 h; actives raise or lower the signal.
Protocol: LTEA_HepaRG is a cell based, multiplexed-readout assay that uses HepaRG, a human liver cell line, with measurements taken at 48 hours after chemical dosing on a 96-well plate.LTEA_HepaRG_JUN is one of 102 assay component(s) measured in the LTEA HepaRG cell culture assay. It is a marker of Cell proliferation, survival, death.Data from the assay component LTEA_HepaRG_JUN was analyzed into 1 endpoint. This assay endpoint, LTEA_HepaRG_JUN, was analyzed with bidirectional fitting relative to DMSO as the negative control and baseline of activity. Using a type of inducible reporter, measures of mRNA induction for gain or loss-of-signal activity can be used to understand regulation of transcription factor activity. To generalize the intended target to other relatable targets, this assay endpoint is annotated to the dna binding intended target family, where the subfamily is basic leucine zipper.
A total of 1060 chemcials from the ToxCast library were tested in eight-point concentration-response experiments. Cell culture and cytotoxicity assays were conducted at Thermo Fisher Scientific's Custom Services facility (Madison, WI). A single lot of human HepaRG cells (Thermo Fisher Scientific, Frederick, MD) was used for the cell culture experiments. 96-well format collagen type I coated plates of human HepaRG cells were prepared using established methods. Briefly, cryopreserved HepaRG cells were thawed, plated at a density of approximately 100,000 cells/well in HepaRG Thaw, Plate, and General Purpose media (HPRG770, Thermo Fisher Scientific), and incubated for 48 hours. 0.5% DMSO was selected as vehicle control to balance the requisite need of DMSO in HepaRG cultures to maintain differentiation (for example, baseline metabolism, proportions of hepatocytes vs. cholangiocytes), while enabling further hepatic receptor pathway activation (for example, PXR and CAR) in response to chemical exposure. 48 hours after plating, the culture medium was replaced with HepaRG Serum-Free Incudtion Media. Cells were exposed to each test chemical in duplicate and maintained in CO2 incubators for another 48 hours. Chemical plates were thawed to room temperature and 200x concentrations of treatment groups were prepared. 8-point conentration-reponse curves were made with the highest exposure at 100 uM, followed by half-log dilutions, all in 0.5% DMSO. Each test plate contained variouse controls, induction positive controls (1mM phenobarbital), cytotoxicity positive controls ([…] aflatoxin B1), vehicle controls (0.5% DMSO), and total lysis controls (0.5% DMSO). Cell morphology images were taken using an Essen IncuCyte FLR automated microscope, with six 96-well plates imaged in about 24 minutes. Images were captured and exported and JPEG files. Spent culture media was transfered to black-well plates for the LDH assay, and remaining media was sorted at -80 C for later use. Cells were treated with RLT buffer and frozen until shipped for gene expression analysis. Total RNA was isolated from the cell suspension in 75 uL of Buffer RLT (Qiagen, Germantown, MD 20874) by Quintiles/Expression Analysis (Durham, NC) using a custom isolation procedure. Total RNA from each plate well was transferred to a preamplification plate. Fluidigm's 96.96 Dynamic ArrayTM (Fluidigm, Amsterdam, the Netherlands) technology was used for gene expression analyses by quantitative reverse transcription polymerase chain reaction (qRT-PCR, performed by Quintiles/Expression Analysis, Durham, NC)89. Standard TaqManTM Assays (Applied Biosystems/ThermoFisher Scientific, Foster City, CA) were used to assess the expression of 93 genes selected based on their selectivity and sensitivity to important hepatic receptors known to be modulated by environmental chemicals; importance in human hepatocyte functionality; and hepatotoxicity. […]

Compound | outcome
COc1cc(Cl)c(OC)cc1Cl | inactive
CC(C)(C)C(=O)C(Oc1ccc(Cl)cc1)n1cncn1 (stereo not given) | inactive
O=P(O)(O)CCCl | inactive
CC(C)NC(=O)N1CC(=O)N(c2cc(Cl)cc(Cl)c2)C1=O | inactive
COC(=O)c1c(C(F)F)nc(C(F)(F)F)c(C2=NCCS2)c1CC(C)C | inactive
CCOc1cc(C(C)(C)C)ccc1C1COC(c2c(F)cccc2F)=N1 (stereo not given) | inactive
CS(=O)(=O)c1ccc(C(=O)C2C(=O)CCCC2=O)c([N+](=O)[O-])c1 | inactive
COP(=O)(OC)O/C(C)=C/C(=O)N(C)C | inactive
CC1(C)CON(Cc2ccccc2Cl)C1=O | inactive
C=C(C)CN(CC)c1c([N+](=O)[O-])cc(C(F)(F)F)cc1[N+](=O)[O-] | inactive
CCCN(CC)CC1COC2(CCC(C(C)(C)C)CC2)O1 (stereo not given) | inactive
O=C(Nc1ccccc1-c1ccc(Cl)cc1)c1cccnc1Cl | inactive
CCOP(=O)(OCC)Oc1nc(Cl)c(Cl)cc1Cl | inactive
Cc1c(COC(=O)[C@@H]2[C@H](/C=C(\Cl)C(F)(F)F)C2(C)C)cccc1-c1ccccc1 | inactive
CO/N=C(/C1=NOCCO1)c1ccccc1Oc1ncnc(Oc2ccccc2Cl)c1F | inactive
CC(C)Oc1cccc(NC(=O)c2ccccc2C(F)(F)F)c1 | inactive
Nc1cnn(-c2ccccc2)c(=O)c1Cl | inactive
N#Cc1c[nH]cc1-c1cccc2c1OC(F)(F)O2 | inactive
Cn1c(-c2ccccc2)cc(-c2ccccc2)[n+]1C | inactive
Nc1c(Cl)c(Cl)nc(C(=O)O)c1Cl | inactive

Compound | outcome
CCN(CC)C(=O)C(C)Oc1cccc2ccccc12 (stereo not given) | inactive
CN/C(=N\[N+](=O)[O-])NCc1cnc(Cl)s1 | inactive
CCNC(=O)NC(=O)C(C#N)=NOC | inactive
COCC(C)N(C(=O)CCl)c1c(C)csc1C (stereo not given) | inactive
Clc1cccc(C(Cl)(Cl)Cl)n1 | inactive
Cc1cnc(C2=NC(C)(C(C)C)C(=O)N2)c(C(=O)O)c1 (stereo not given) | inactive
CC(C)C1(C)N=C(c2ncccc2C(=O)O)NC1=O (stereo not given) | inactive
CCCCOCN(C(=O)CCl)c1c(CC)cccc1CC | inactive
CCOP(=S)(OCC)Oc1nc(Cl)n(C(C)C)n1 | inactive
N#Cc1c(Cl)cccc1Cl | inactive
CC(C)N1C(=O)N(c2ccccc2)CSC1=NC(C)(C)C | inactive
COc1cc(OC)nc(NC(=O)NS(=O)(=O)c2ncccc2OCC(F)(F)F)n1 | inactive
Cc1nc(N(C)C)nc(OC(=O)N(C)C)c1C | inactive
CCCCC(O)(Cn1cncn1)c1ccc(Cl)cc1Cl (stereo not given) | inactive
COC(=O)N(C(=O)N1CO[C@@]2(C(=O)OC)Cc3cc(Cl)ccc3C2=N1)c1ccc(OC(F)(F)F)cc1 | inactive
CN=C=S | inactive
C=CCOC(=O)C(C)(C)OC(=O)c1cc(-n2c(=O)cc(C(F)(F)F)n(C)c2=O)ccc1Cl | inactive
CS(=O)(=O)c1cc(C(F)(F)F)ccc1C(=O)c1cnoc1C1CC1 | inactive
O=C(O)c1c(Cl)ccc2cc(Cl)cnc12 | inactive
COc1ccc(-c2ccccc2)cc1NNC(=O)OC(C)C | inactive
